# aGal spleen mod: alpha-galactosidase A (human) modulation; P06280; human spleen homogenate, 4MU-alpha-Gal fluorescence, 40 min; Potency, µM (series often up to 80 µM), usual class: inhibitors; hit rate 0.008% among 240,000; AID 2107
# Target sequence (P06280 32-429 limits assumed): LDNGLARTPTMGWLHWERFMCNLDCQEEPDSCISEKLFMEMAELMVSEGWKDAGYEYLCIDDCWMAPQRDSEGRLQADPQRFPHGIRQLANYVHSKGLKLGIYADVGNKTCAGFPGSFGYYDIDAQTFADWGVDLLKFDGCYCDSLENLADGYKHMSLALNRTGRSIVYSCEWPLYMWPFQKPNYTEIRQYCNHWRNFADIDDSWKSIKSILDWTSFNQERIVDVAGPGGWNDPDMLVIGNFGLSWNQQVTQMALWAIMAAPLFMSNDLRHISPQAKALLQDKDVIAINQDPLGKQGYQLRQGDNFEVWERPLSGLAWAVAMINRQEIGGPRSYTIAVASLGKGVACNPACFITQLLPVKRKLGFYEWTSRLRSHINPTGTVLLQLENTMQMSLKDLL
#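 Spleen homogenate 1 ug + cpd (titration) + 4-MU-alpha-D-galactopyranoside 1 mM; 37C 40 min; 50 mM citrate/phosphate pH 5.0, 0.01% Tween-20; stop pH 10; fluorescence 365/440; AC50 via Hill.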
# GLA inh pH 4.5: inhibitors of human alpha-galactosidase A at pH 4.5; P06280; purified enzyme, 4-MU-alpha-Gal fluorescence, pH 4.5; activity change, negative = inhibition, % at 105 µM; 230,000 tested, under 10 active; AID 1467
# HTT ATP protect: Huntington cell model cytoprotection by ATP luminescence; PC12 HTT-Q103 induced, cytoprotection, ATP luminescence, 40 h; Potency, µM (highest dose often 56.4 µM), hits mostly activators; hit rate 0.14% among 230,000; AID 1471; also: nearly all actives have a fitted effect of over 45% in size
#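 Compounds were screened for protection of PC12 cells against cell death after tebufenozide induction (100 nM final) of mutant Huntingtin exon 1 (Q103) fused to GFP.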
# HTT aggregate: inhibitors of mutant huntingtin aggregate formation in PC12 cells; Potency, µM (highest dose often 46.1 µM), usual class: inhibitors; hit rate 1.1% among 220,000; PC12 HttQ103-GFP aggregates, Acumen cytometry, 40 h; also: nearly all actives have a fitted effect of over 60% in size
#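 Inducible Q103 Huntingtin exon 1–GFP PC12 line, 1500 cells/well in phenol red free DMEM with 5% equine and 5% calf serum. Tebufenozide 100 nM induced expression; compounds titrated; aggregates quantified by cytometry.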
# Hits are given with their value; – = inactive; ? = inconclusive; · = no result given; [ ] = remark or other dose. Rows were chosen to be rich in hits. Some 1.2% of all compounds tested hit in one or more screens of this group. Calls follow the shape of the dose curve; as a rule, active = well fitted curve in the direction sought with a large enough effect; inconclusive = small, poorly fitted or top-dose-only effect, or another doubt; inactive = no such curve, though single readings can be large; an effect the other way counts as inactive or inconclusive.
SMILES,aGal spleen mod,GLA inh pH 4.5,HTT ATP protect,HTT aggregate
CC(C(=O)N1c2ccccc2Sc2ccccc21)n1nnc(-c2cccs2)n1 (configuration not stated),–,–,–[10 µM],4µM
CCc1[nH]nc2c1C(c1cccc(OC(=O)N3CCOCC3)c1)C(C#N)=C(N)O2 (configuration not stated),–,–,–[10 µM],–
COc1ccc(-c2c(C3C4C=CCCC4(C)C(=O)N3Cc3ccccc3)ccc3ccccc23)cc1OC (configuration not stated),–,·,·,·
O=C(c1ccc(S(=O)(=O)Cc2ccccc2Cl)c([N+](=O)[O-])c1)N1CCN(c2ccccn2)CC1,–,–,–,15.8µM
O=C(Nc1cccc(Cl)c1Cl)c1snnc1-c1ccccc1,–,–,–,–
Brc1ccc(C2=Nn3c(Cn4nnc5ccccc54)nnc3SC2)cc1,–,–,–[10 µM],–[9.22 µM]
Cc1ccc(NC(=S)N(C)Cc2cn(C)c3ccccc23)cc1,–,–,–[10 µM],35µM
COc1ccccc1-n1c(=O)oc2ccc(Cl)cc2c1=O,–,–,–[0.074 µM],7.1µM
COc1cccc(N2CCN(c3ncnc4c3[nH]c3ccc(F)cc34)CC2C)c1 (configuration not stated),–,–,–,6.31µM
CC(=O)Nc1cc(C(C)C)c(O)c(C(C)C)c1,–,–,–,–
C=CCCCC,–,·,–,·
N=c1ccn2c(n1)OCC1C2O[C@@H](O)[C@H]1O (some centres not stated),–,–,–,·
Cc1ccc(-n2c(C)cc(C(=O)CSc3nncs3)c2C)cc1,–,–,–,10µM
CCOC(=O)CN(C)C(=O)C1CC(CO[Si](C)(C)C(C)(C)C)=CN1C(=O)OC(C)(C)C (configuration not stated),–,·,·,·
CC=O,–,·,–,·
C[C@@H](c1ccccc1)N1C(=O)[C@H]2[C@H]3[C@H](O)[C@H](O)C/C(=N/NC(=O)OCc4ccccc4)[C@@H]3CC[C@@H]2C1=O,–[17.5 µM],·,–[10 µM],·
O=C1CCC(=O)N1CO,·,·,–,–
CC1(C)CC(=O)C(/C=N/c2ccccn2)=C(O)C1,–,–,–,22µM
N#C/C(=N\Nc1ccccc1Cl)C(=O)c1ccccc1,–,–,–,?
CCCCc1cc2c(cn1)=C(OC(=O)c1ccco1)C(C)(OC(=O)CC)C(=O)C=2 (configuration not stated),–[17.5 µM],–,–[10 µM],·
Cc1ccc(-c2ccc(/C=C3\SC(N4CCOCC4)=NC3=O)o2)cc1,–,–,2.82µM,–
CCCCCCOC(=O)C[N+](C)(C)CCOC1CC2CCC1(C)C2(C)C (configuration not stated),–,–,–[10 µM],6.31µM
CCCCCC(=O)c1ccc(O)cc1O,–,–,–,0.14µM
Cc1cccnc1CN1CCN(C(=O)c2cc(COc3ccc4ncccc4c3)on2)CC1,–,–,–,6.3µM
Cc1cc(C(=O)CC#N)c(C)n1-c1ccc(OC(F)F)cc1,–,–,–[10 µM],8.9µM
